# Results as given in PubChem BioAssay (NCI).
# Compounds without any hit were thinned out: in the full panel of roughly 79,000, 15% have a hit. A number with no mark means an inactive call. Activity calls are given as the source filed them. Rule as the data show it: active = growth inhibition above about 70%; inactive = the rest.
# Legend:
# [1] = NCI Yeast Anticancer Drug Screen. Data for the mlh1 strain (AID 171);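 also: 0% = growth of vehicle-treated control cultures of the same strain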; settings: S. cerevisiae mlh1 strain growth inhibition, hits give high values
# Method in brief: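 Measured: yeast growth. Reference: vehicle-treated controls. Organism: strain with a defined alteration affecting DNA damage repair or cell cycle control, treated with compound.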
# [2] = NCI Yeast Anticancer Drug Screen. Data for the sgs1 strain (AID 173);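 also: 0% = growth of vehicle-only control cultures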; settings: S. cerevisiae sgs1 mutant, hits give high values
# Method in brief: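 Each compound was added to cultures of the altered yeast strain. Growth was recorded, and inhibition was derived by comparison with vehicle controls.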
# [3] = NCI Yeast Anticancer Drug Screen. Data for the mlh1 rad18 strain (AID 175); settings: S. cerevisiae mlh1 rad18 strain growth inhibition, hits give high values
# Method in brief: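 Genetically defined yeast (DNA repair-deficient) exposed to compounds; growth inhibition determined relative to vehicle.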
# [4] = NCI Yeast Anticancer Drug Screen. Data for the rad18 strain (AID 177); settings: S. cerevisiae rad18 mutant growth inhibition, hits give high values
# Method in brief: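 Vehicle-treated cultures served as the baseline for scoring compound-induced growth inhibition in DNA-repair-mutant yeast.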
# [5] = NCI Yeast Anticancer Drug Screen. Data for the rad52 strain (AID 147);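 also: 0% = growth of vehicle-treated control cultures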; settings: S. cerevisiae rad52 mutant growth inhibition, hits give high values
# Method in brief: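 The repair-mutant yeast strain was incubated with compounds, then growth was read and inhibition derived relative to vehicle.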
# [6] = NCI Yeast Anticancer Drug Screen. Data for the wt1 strain (AID 149);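 also: 0% = growth of vehicle-treated wt1 cultures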; settings: S. cerevisiae wt1 strain (SPY 50644) growth inhibition, hits give high values
# Method in brief: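 Yeast wt1 strain exposed to compounds; growth inhibition measured relative to vehicle-treated controls.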
# [7] = NCI Yeast Anticancer Drug Screen. Data for the rad50EPP+ strain (AID 151);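 also: 0% = growth of vehicle-treated control cultures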; settings: S. cerevisiae rad50 mutant strain, hits give high values
# Method in brief: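 Vehicle-normalised growth inhibition; rad50EPP+ yeast strain, altered in DNA damage repair, compound-treated.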
# [8] = NCI Yeast Anticancer Drug Screen. Data for the rad50 strain (AID 155);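 also: 0% = growth of vehicle-only cultures of the same strain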; settings: S. cerevisiae rad50 strain growth inhibition, hits give high values
# Method in brief: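 Yeast carrying a defined DNA repair defect were exposed to test compounds, and growth was compared with vehicle-treated controls to give percent inhibition.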
# [9] = NCI Yeast Anticancer Drug Screen. Data for the mec2-1 strain (AID 157); settings: S. cerevisiae mec2-1 strain, hits give high values
# Method in brief: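 Mutant yeast (mec2-1) grown with compound; growth inhibition relative to vehicle control reported.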
# [10] = NCI Yeast Anticancer Drug Screen. Data for the rad14 strain (AID 159);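 also: 0% = growth of vehicle-treated control cultures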; settings: S. cerevisiae rad14 strain growth inhibition, hits give high values
# Method in brief: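 Yeast cells carrying a defined DNA-repair defect were exposed to compounds, and growth inhibition was calculated relative to vehicle-treated control cultures.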
# [11] = NCI Yeast Anticancer Drug Screen. Data for the sgs1 mgt1 strain (AID 161);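 also: 0% = growth of cultures given vehicle only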; settings: S. cerevisiae sgs1 mgt1 strain, hits give high values
# Method in brief: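 Percent growth inhibition was derived by comparing compound-exposed mutant yeast with vehicle-exposed cultures. The strain carries alterations in DNA damage repair.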
# [12] = NCI Yeast Anticancer Drug Screen. Data for the CLN2oe strain (AID 163);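 also: 0% = growth of vehicle-only control cultures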; settings: S. cerevisiae CLN2oe strain, hits give high values
# Method in brief: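 Compounds are applied to yeast harbouring a defined cell-cycle control change; reduced growth compared with vehicle-treated controls gives the value.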
# [13] = NCI Yeast Anticancer Drug Screen. Data for the cln2 rad14 strain (AID 165);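 also: 0% = growth equal to vehicle treated cultures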; settings: S. cerevisiae cln2 rad14 strain, hits give high values
# Method in brief: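 Readout is yeast growth inhibition versus vehicle-treated controls, using a strain with cln2 and rad14 alterations exposed to compound.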
# [14] = NCI Yeast Anticancer Drug Screen. Data for the bub3 strain (AID 167); settings: S. cerevisiae bub3 mutant strain, hits give high values
# Method in brief: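 Compounds were applied to a genetically altered yeast strain carrying a cell-cycle control defect. Growth inhibition was scored against vehicle-treated controls.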
# [15] = NCI Yeast Anticancer Drug Screen. Data for the wt2 strain (AID 169);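 also: 0% = growth of vehicle-treated yeast cultures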; settings: S. cerevisiae wt2 strain growth inhibition, hits give high values
# Method in brief: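 Against vehicle-treated controls, the growth of yeast exposed to each compound was compared, and the inhibition was recorded.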
# [16] = at 5.0 µM (retest, dose inferred, filed as 0.5)
# [17] = at 50.0 µM (retest, dose inferred, filed as 5.0)
compound,measurement,setting,value
CS(=O)(=O)OCCN(CCOS(C)(=O)=O)c1ccc(C=O)cc1,growth inhibition,[1]; at 1.2 µM,2%
same,growth inhibition,[1]; at 3.7 µM,11%
same,growth inhibition,[1]; at 11.0 µM,25%
same,growth inhibition,[1]; at 33.0 µM,53%
same,growth inhibition,[1]; at 100.0 µM,82% (active)
same,growth inhibition,[2]; at 1.2 µM,15%
same,growth inhibition,[2]; at 3.7 µM,35%
same,growth inhibition,[2]; at 11.0 µM,58%
same,growth inhibition,[2]; at 33.0 µM,80% (active)
same,growth inhibition,[2]; at 100.0 µM,89% (active)
same,growth inhibition,[3]; [16],76% (active)
same,growth inhibition,[3]; [17],95% (active)
same,growth inhibition,[3]; at 50.0 µM,91% (active)
same,growth inhibition,[4]; at 1.2 µM,85% (active)
same,growth inhibition,[4]; at 3.7 µM,92% (active)
same,growth inhibition,[4]; at 11.0 µM,95% (active)
same,growth inhibition,[4]; at 33.0 µM,96% (active)
same,growth inhibition,[4]; at 100.0 µM,96% (active)
CC[C@]1(O)CC(OC2CC(N(C)C)C(O)C(C)O2)c2c(cc3c(c2O)C(=O)c2c(O)cccc2C3=O)[C@@H]1C(=O)OC (stereo partly specified),growth inhibition,[5]; at 1.2 µM,31%
same,growth inhibition,[5]; at 3.7 µM,77% (active)
same,growth inhibition,[5]; at 11.0 µM,86% (active)
same,growth inhibition,[5]; at 33.0 µM,94% (active)
same,growth inhibition,[5]; at 100.0 µM,96% (active)
same,growth inhibition,[6]; at 1.2 µM,-2%
same,growth inhibition,[6]; at 3.7 µM,-4%
same,growth inhibition,[6]; at 11.0 µM,-1%
same,growth inhibition,[6]; at 33.0 µM,91% (active)
same,growth inhibition,[6]; at 100.0 µM,96% (active)
same,growth inhibition,[7]; at 1.2 µM,6%
same,growth inhibition,[7]; at 3.7 µM,12%
same,growth inhibition,[7]; at 11.0 µM,40%
same,growth inhibition,[7]; at 33.0 µM,70% (active)
same,growth inhibition,[7]; at 100.0 µM,89% (active)
same,growth inhibition,[8]; at 1.2 µM,33%
same,growth inhibition,[8]; at 3.7 µM,75% (active)
same,growth inhibition,[8]; [16],50%
same,growth inhibition,[8]; at 11.0 µM,87% (active)
same,growth inhibition,[8]; at 33.0 µM,96% (active)
same,growth inhibition,[8]; [17],95% (active)
same,growth inhibition,[8]; at 50.0 µM,91.6% (active)
same,growth inhibition,[8]; at 100.0 µM,97% (active)
same,growth inhibition,[9]; at 1.2 µM,-16%
same,growth inhibition,[9]; at 3.7 µM,-14%
same,growth inhibition,[9]; [16],4%
same,growth inhibition,[9]; at 11.0 µM,7%
same,growth inhibition,[9]; at 33.0 µM,79% (active)
same,growth inhibition,[9]; [17],95% (active)
same,growth inhibition,[9]; at 50.0 µM,93% (active)
same,growth inhibition,[9]; at 100.0 µM,95% (active)
same,growth inhibition,[10]; at 1.2 µM,-12%
same,growth inhibition,[10]; at 3.7 µM,-18%
same,growth inhibition,[10]; at 11.0 µM,0%
same,growth inhibition,[10]; at 33.0 µM,81% (active)
same,growth inhibition,[10]; at 100.0 µM,96% (active)
same,growth inhibition,[11]; [16],36%
same,growth inhibition,[11]; [17],96% (active)
same,growth inhibition,[11]; at 50.0 µM,93% (active)
same,growth inhibition,[12]; at 1.2 µM,-37%
same,growth inhibition,[12]; at 3.7 µM,-6%
same,growth inhibition,[12]; at 11.0 µM,12%
same,growth inhibition,[12]; at 33.0 µM,89% (active)
same,growth inhibition,[12]; at 100.0 µM,95% (active)
same,growth inhibition,[13]; [16],15%
same,growth inhibition,[13]; [17],92% (active)
same,growth inhibition,[13]; at 50.0 µM,90.4% (active)
same,growth inhibition,[14]; at 1.2 µM,33%
same,growth inhibition,[14]; at 3.7 µM,32%
same,growth inhibition,[14]; [16],21%
same,growth inhibition,[14]; at 11.0 µM,36%
same,growth inhibition,[14]; at 33.0 µM,93% (active)
same,growth inhibition,[14]; [17],97% (active)
same,growth inhibition,[14]; at 50.0 µM,92% (active)
same,growth inhibition,[14]; at 100.0 µM,98% (active)
same,growth inhibition,[15]; at 1.2 µM,-6%
same,growth inhibition,[15]; at 3.7 µM,-6%
same,growth inhibition,[15]; at 11.0 µM,41%
same,growth inhibition,[15]; at 33.0 µM,95% (active)
same,growth inhibition,[15]; at 100.0 µM,97% (active)
same,growth inhibition,[1]; at 1.2 µM,-4%
same,growth inhibition,[1]; at 3.7 µM,6%
same,growth inhibition,[1]; at 11.0 µM,9%
same,growth inhibition,[1]; at 33.0 µM,90% (active)
same,growth inhibition,[1]; at 100.0 µM,96% (active)
same,growth inhibition,[2]; at 1.2 µM,-8%
same,growth inhibition,[2]; at 3.7 µM,-2%
same,growth inhibition,[2]; at 11.0 µM,14%
same,growth inhibition,[2]; at 33.0 µM,92% (active)
same,growth inhibition,[2]; at 100.0 µM,96% (active)
same,growth inhibition,[3]; [16],22%
same,growth inhibition,[3]; [17],95% (active)
same,growth inhibition,[3]; at 50.0 µM,91% (active)
same,growth inhibition,[4]; at 1.2 µM,6%
same,growth inhibition,[4]; at 3.7 µM,-9%
same,growth inhibition,[4]; at 11.0 µM,2%
same,growth inhibition,[4]; at 33.0 µM,95% (active)
same,growth inhibition,[4]; at 100.0 µM,97% (active)
